Data as given in PubChem BioAssay (NCI).
About 83,000 compounds went through this panel and 20% of them were active in at least one assay; those are over-represented in the sample as a whole.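 Negative percent growth values reflect cell death: -40 means 40% of the cells present at the start died, and -100 means all died.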 The source made the active and inactive calls. How the source made its calls: active means growth percent below 10; inactive means the rest.

Tests used:
Assay in all cases: NCI-60 one-dose screen, 48 h (100 = growth as untreated, 0 = no growth, -100 = all killed)
Settings in all cases: 10 µM unless noted
[1] = tested on: NCI-H23 lung
[2] = tested on: NCI-H226 lung
[3] = tested on: NCI-H322M lung
[4] = tested on: HOP-62 NSCLC
[5] = tested on: NCI-H460 lung
[6] = tested on: HOP-92 NSCLC
[7] = tested on: NCI-H522 lung
[8] = tested on: A549/ATCC NSCLC
[9] = tested on: 786-0 renal
[10] = tested on: COLO 205 colon

Measured: growth

c1cc[n+](Cc2c3ccccc3cc3c2ccc2ccccc23)cc1
inactive: [1] 16.9% | [2] 26.3% | [3] 53.9% | [4] 23.7% | [5] 42.8% | [6] 25% | [7] 18.4% | [8] 63.7% | [9] 38%
active: [10] 2.06%

CCc1nc2cc(/C=C/C(=O)NO)c(F)cc2c(=O)n1CCc1ccccc1
active: [1] -5.22% | [2] 3.63% | [4] -4.23% | [5] 3.81% | [6] 7.39% | [8] -2.46% | [9] 0.452% | [10] -33.1%
inactive: [3] 20.5% | [7] 10.6%

Cc1cc(Nc2nc(N[C@@H](C)c3ncc(F)cn3)ncc2Cl)n[nH]1
inactive: [1] 69.9% | [2] 46.8% | [3] 52.8% | [4] 60.3% | [5] 81.6% | [6] 108% | [7] 68.3% | [8] 66.2% | [9] 73.8% | [10] 44.1%

CN(N)c1nc2sc3c(c2c(=O)[nH]1)CCCC3
inactive: [1] 93.5% | [2] 101% | [3] 96.9% | [4] 76.6% | [5] 104% | [6] 107% | [7] 89.2% | [8] 81.1% | [9] 98.2% | [10] 100%

C#Cc1cccc(Nc2ncnc3cc(OCCOC)c(OCCOC)cc23)c1
active: [3] 0.463% | [7] -6.57%
inactive: [1] 74.9% | [2] 75.4% | [4] 63% | [5] 55.8% | [6] 72.8% | [8] 41.5% | [9] 57.5% | [10] 60.8%

CC(=Nc1ccccc1)C1=C(O)C(Cc2ccc(O)cc2)NC1=O (stereo not given)
active: [1] 2.24% | [5] 4.41% | [6] -10.1% | [7] -27.1% | [8] -27.7% | [9] 9.29% | [10] -71%
inactive: [2] 15.5% | [3] 39.6% | [4] 19.8%

Nc1nc(N)c2nc(-c3cccc(O)c3)c(-c3cccc(O)c3)nc2n1
inactive: [1] 82.5% | [2] 78.5% | [3] 47% | [4] 54.1% | [5] 92.8% | [6] 49.5% | [7] 49.3% | [8] 75.1% | [9] 65.7% | [10] 79%

Nc1cc(C(F)(F)F)c(-c2cc(N3CCOCC3)nc(N3CCOCC3)n2)cn1
active: [1] -11.8% | [2] -10.6% | [3] -18.3% | [4] -40.8% | [5] -12.9% | [6] -42.2% | [7] -51.7% | [8] -44.8% | [9] -9.19% | [10] -61.3%

CCN(CCO)CCCOc1ccc2c(Nc3cc(CC(=O)Nc4cccc(F)c4)[nH]n3)ncnc2c1
inactive: [1] 29.2% | [2] 63.9% | [3] 14.4% | [4] 35.7% | [5] 22.6% | [6] 23.2% | [7] 22.9% | [8] 23.9% | [9] 66.1%
active: [10] -35.6%

COc1ccc(C(=O)c2cc(OC)c(OC)c(OC)c2)cc1/C=C/C(=O)c1ccc(F)cc1
inactive: [1] 79.7% | [2] 90.4% | [3] 85.5% | [4] 95.5% | [5] 92.9% | [6] 69.2% | [7] 18.5% | [8] 90.7% | [9] 77.4% | [10] 79.3%

CCc1cnn2c(NCc3ccc[n+]([O-])c3)cc(N3CCCC[C@H]3CCO)nc12
active: [1] -23.3% | [2] -6.42% | [3] -0.876% | [4] -33.2% | [5] 1.82% | [6] -20.2% | [7] -42.2% | [8] -13.4% | [9] 7.96% | [10] -62.5%

C/C(=C(/c1ccc(Cl)cc1)c1ccc(OCCN2CCCCC2)cc1)c1ccccc1
inactive: [1] 76.3% | [2] 98.7% | [3] 91.4% | [4] 68.8% | [5] 74.4% | [6] 83.6% | [7] 81.4% | [8] 57.2% | [9] 75.6% | [10] 11.8%

Fc1ccc(NCc2cn(-c3ccccc3)nc2-c2ccc(OCc3ccccc3)cc2)cc1Cl
inactive: [1] 82% | [2] 102% | [3] 105% | [4] 76.6% | [5] 110% | [6] 91.2% | [7] 58.5% | [8] 83.3% | [9] 88.7% | [10] 100%

NC1(C(=O)N[C@@H](CCO)c2ccc(Cl)cc2)CCN(c2ncnc3[nH]ccc23)CC1
active: [6] -13.2% | [9] 1.31%
inactive: [1] 53% | [2] 17.3% | [3] 55% | [4] 33.9% | [5] 24.6% | [7] 44.2% | [8] 56.6% | [10] 32.1%

COc1cc(N2CCC(N(C)C)CC2)ccc1Nc1ncc(Cl)c(Nc2ccccc2P(C)(C)=O)n1
active: [1] 5.53% | [2] -44.3% | [3] -9.57% | [4] -4.93% | [5] 7% | [6] -60.2% | [7] -39.4% | [8] -35.8% | [9] -20.6% | [10] -62.7%

COC[C@@H](C)n1c(C2CCOCC2)nc2c1C1C=C(OC)C(c3c(C)noc3C)=CC1N=C2 (stereo not given in full)
inactive: [1] 48.5% | [2] 65.1% | [3] 40.7% | [4] 51.5% | [5] 59.4% | [6] 11.1% | [8] 42.6% | [9] 48.6% | [10] 31.9%
active: [7] -1.23%

CC(C)(C)c1nc(-c2cccc(NS(=O)(=O)c3c(F)cccc3F)c2F)c(-c2ccnc(N)n2)s1
inactive: [1] 63.6% | [2] 84.5% | [3] 90.3% | [4] 77.1% | [5] 74.4% | [6] 92.9% | [7] 57.5% | [8] 53.6% | [9] 91.9%
active: [10] -5.08%

COc1cc2ncnc(Nc3ccc(F)c(Cl)c3)c2cc1NC(=O)/C=C/CN1CCCCC1
active: [1] -54.1% | [2] -83.4% | [3] -1.5% | [4] -51.9% | [5] -69.9% | [6] -83.6% | [7] -56.9% | [8] -76.9% | [9] -81.7% | [10] -76.6%

CCCCCCCCCNCCCCCCCCC
active: [6] 8.18% | [7] -3.05% | [10] -92.8%
inactive: [1] 40.4% | [2] 69.6% | [3] 113% | [4] 76.3% | [5] 103% | [8] 99.3% | [9] 66.5%

CCCCn1c(C)nc2ccc(Nc3nc(N4CCN(C)CC4)nc4nc[nH]c34)cc21
inactive: [1] 95.5% | [2] 93% | [3] 91.3% | [4] 90.9% | [5] 104% | [6] 64.8% | [7] 87.2% | [8] 94.2% | [9] 92.8% | [10] 87.9%

CCN1CCN(c2cc(C)nc(N(CCCNc3ccnc4cc(Cl)ccc34)Cc3cccs3)n2)CC1
active: [4] -25.4% | [5] 5.44% | [7] 8.27% | [9] -71.8% | [10] -80.2%
inactive: [1] 49% | [2] 57.6% | [3] 12% | [6] 11.6% | [8] 20.1%

O=S1(=O)OC(c2cc(Cl)c(O)c(Br)c2)(c2cc(Cl)c(O)c(Br)c2)c2ccccc21
inactive: [1] 103% | [2] 104% | [3] 112% | [4] 99% | [5] 105% | [6] 68.5% | [7] 70.8% | [8] 94.1% | [9] 106% | [10] 115%

COC(=O)C1CCc2sc3ncnc(Nc4cn[nH]c4C(=O)Nc4ccc(CN5CCN(C)CC5)cc4)c3c21 (stereo not given)
inactive: [2] 14.9%
active: [1] -9.63% | [3] 8.74% | [4] 0.169% | [5] -59% | [6] -29.2% | [7] -1.37% | [8] 4.85% | [9] -4.45% | [10] -70.8%

O=C1NC(=O)[C@@H](c2cn3c4c(cccc24)CCC3)[C@@H]1c1c[nH]c2ccccc12
inactive: [1] 32.5% | [2] 57% | [3] 41.9% | [6] 31% | [9] 21.5%
active: [4] 5.24% | [5] 5.41% | [7] -0.0655% | [8] 6.25% | [10] -57.3%

COC(=O)CCCNc1c(-c2c(O)c(O)cc3c(O)c(-c4c(C)cc5c(-c6nc7ccccn7c6NCCCC(=O)OC)c(O)c(O)cc5c4O)c(C)cc23)nc2ccccn12
inactive: [2] 64.8% | [3] 93.2% | [4] 37.1% | [6] 55.3% | [8] 23.4% | [9] 67.6% | [10] 87%
active: [1] 6.48% | [5] 6.59% | [7] 1.98%

COC(=O)[C@@H](NC(=O)[C@@H](OC)[C@@H]1Cc2cc3cc(OC4CC(OC5CC(O)C(O)C(C)O5)C(O)C(C)O4)c(C)c(O)c3c(O)c2C(=O)[C@H]1OC1CC(OC2CC(OC3CC(C)(O)C(O)C(C)O3)C(O)C(C)O2)C(O)C(C)O1)C(C)C (stereo not given in full)
inactive: [3] 24.8% | [10] 13.8%
active: [1] -6.89% | [2] -23.4% | [4] 6.44% | [5] -6.19% | [6] -18.9% | [7] -20% | [8] 7.37% | [9] -21.2%

C[N+](C)(CCOC(c1ccccc1)c1ccccc1)CC(=O)OCc1ccccc1
inactive: [1] 101% | [2] 91.8% | [3] 90.6% | [4] 97.8% | [5] 110% | [6] 106% | [7] 93.8% | [8] 102% | [9] 105% | [10] 103%
